Measurements reported in PubChem BioAssay (NCATS).
Results filed as inconclusive are left out. Where a call stands in place of a potency, no number is given. A number with no mark means an inactive call. Calls of active or inactive are those of the source. Calls come from the whole dose curve; as a rule, active = well fitted inhibition curve with a large enough effect; inconclusive = small, poorly fitted or top-dose-only effect; inactive = flat fitted curve, though single readings scatter. Where a SMILES comes first, the peptide text is derived from it.
Note: nearly all actives have a fitted effect of over 65% in size.

These compounds were tested against Glutathione peroxidase 1 (Homo sapiens) (UniProt P07203) (assay: Primary qHTS Assay for Inhibitors of Recombinant Selenoprotein Glutathione Peroxidase 1 (GPX1) (AID 1845191)). Conditions: recombinant GPX1, GR-coupled NADPH fluorescence, 15 min; series mostly up to 27.7 µM.
Glutathione peroxidase 1 (Homo sapiens), sequence (P07203 whole entry, looked up): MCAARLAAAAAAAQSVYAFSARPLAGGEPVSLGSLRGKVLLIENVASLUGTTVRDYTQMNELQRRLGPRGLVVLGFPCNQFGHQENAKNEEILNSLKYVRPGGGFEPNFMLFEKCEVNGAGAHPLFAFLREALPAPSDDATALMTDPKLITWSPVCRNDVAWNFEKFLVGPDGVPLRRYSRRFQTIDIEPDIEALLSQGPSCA
In short: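 NADPH consumption tracked by fluorescence at 340/450 nm between t=0 and t=15 min, room temperature. Final mix: 10 nM GPX1, 100 nM glutathione reductase, 1 mM GSH, 0.5 mM NADPH, 0.5 mM cumene hydroperoxide, 0.01% BSA; 30 min compound–enzyme preincubation.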
In the case of `CN1CCN(C2=Nc3ccccc3Nc3ccc(O)cc32)CC1`, the Potency is reported as “inactive”. With `CC[C@@H]1C(=O)O[C@]23C=C[C@@H]4C(C(=O)OC)=CO[C@H](O[C@@H]12)[C@@H]43` the Potency was “inactive”. For `CC(C)NC(=O)c1ccc(C#Cc2ccncc2)cn1`, the Potency was “inactive”. In the case of `N[C@@H](CC(=O)Nc1ccc(Oc2cc(F)c(F)cc2Br)cc1)C(=O)O`, the Potency is reported as “inactive”. In the case of `CC1=CC(=O)CC(C)(C)C1CCC(C)O[C@@H]1O[C@H](CO)[C@@H](O)[C@H](O)[C@H]1O` (stereo partly specified), the Potency is reported as “inactive”. `COc1cc(O)cc2c1C(=O)OC(C)C2` (stereo unspecified) was tested, and the Potency was “inactive”. With `CC1=C2C(=O)C=C(CO[C@@H]3O[C@H](CO)[C@@H](O)[C@H](O)[C@H]3O)[C@@H]2[C@H]2OC(=O)[C@H](C)[C@@H]2[C@@H](O)C1` the Potency was “inactive”.

These compounds were tested against Phospholipid hydroperoxide glutathione peroxidase GPX4 (Homo sapiens) (UniProt P36969) (assay: Primary qHTS Assay for Inhibitors of Recombinant Selenoprotein Glutathione Peroxidase 4 (GPX4) (AID 1845192)). Conditions: recombinant GPX4, GR-coupled NADPH fluorescence, 15 min; series mostly up to 27.8 µM.
Phospholipid hydroperoxide glutathione peroxidase GPX4 (Homo sapiens), sequence (P36969 whole entry, looked up): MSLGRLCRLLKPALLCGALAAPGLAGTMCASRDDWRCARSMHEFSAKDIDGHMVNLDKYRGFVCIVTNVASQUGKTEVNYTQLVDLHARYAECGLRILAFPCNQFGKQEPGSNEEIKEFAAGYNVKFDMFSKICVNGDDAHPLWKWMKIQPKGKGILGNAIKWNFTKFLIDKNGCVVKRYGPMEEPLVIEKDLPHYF
In short: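 NADPH consumption followed by fluorescence at 340/450 nm, t=0 and after 15 min at room temperature. Reaction started with cumene hydroperoxide (0.5 mM final) after 30 min compound–GPX4 preincubation; final 200 nM GPX4, 100 nM GR, 1 mM GSH, 0.5 mM NADPH.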
For `CC1=CC(=O)CC(C)(C)C1CO[C@@H]1O[C@H](CO)[C@@H](O)[C@H](O)[C@H]1O` (stereo partly specified), the Potency was “inactive”. For `COC(=O)C1C(c2ccc(O)cc2)C(C(=O)O)C1c1ccc(O)cc1` (stereo unspecified), the Potency was “inactive”. In the case of `C=C1CCC2[C@@](C)(C(=O)O)CCC[C@@]2(C)[C@@H]1CCc1ccoc1` (stereo partly specified), the Potency is reported as “inactive”. `O=C(O)c1ccncc1Nc1nn(CCN2CCC(F)(F)CC2)c2ccc(F)cc12` was tested, and the Potency was “inactive”. With `CC1CC2(O)OC(=O)C3=C2C(CCC3)[C@@]12C[C@@H](c1ccoc1)OC2=O` (stereo partly specified) the Potency was “inactive”. For `CC1CCC2C(C)(C)C(O)C(O)CC2(C)C12Cc1c(O)cc(CO)c(C=O)c1O2` (stereo unspecified), the Potency was “inactive”. `C=C1CCC[C@]2(C)CC[C@@](O)(C(=C)C(=O)O)C[C@@H]12` was tested, and the Potency was “inactive”. For `N[C@@H](CCNCc1ccc(Cl)cc1)C(=O)N1CCCCC1`, the Potency was “inactive”. For `C=C1CCC2C(C)(C(=O)OC)CCCC2(C)C1CCC1=CCOC1=O` (stereo unspecified), the Potency was “inactive”. In the case of `CC1(C)CC[C@]2(C(=O)O[C@@H]3O[C@H](CO[C@@H]4O[C@H](CO)[C@@H](O)[C@H](O)[C@H]4O)[C@@H](O)[C@H](O[C@@H]4O[C@H](CO)[C@@H](O)[C@H](O)[C@H]4O)[C@H]3O)CC[C@]3(C)C(=CCC4[C@@]5(C)CC[C@H](O[C@@H]6OC[C@@H](O)[C@H](O)[C@H]6O)[C@@](C)(C(=O)O)C5CC[C@]43C)[C@@H]2C1` (stereo partly specified), the Potency is reported as “inactive”. With `COc1ccc(C(=O)CC(=O)O)c2c1C=CC(C)(C)O2` the Potency was “inactive”. In the case of `COC1OC(OC)C(O)(CCC2(C)C(C)CCC3(C)C2CC(O)C(O)C32CO2)C1O` (stereo unspecified), the Potency is reported as “inactive”. `O=C(O)[C@H]1Cc2ccccc2CN1` was tested, and the activity change, negative = inhibition was 3.24% [at 4.52 µM]. `OC[C@H]1O[C@@H](OCCc2ccccc2)[C@H](O)[C@@H](O)[C@@H]1O` was tested, and the Potency was “inactive”. For `COC(=O)c1ccc(OC)cc1O[C@@H]1O[C@H](CO[C@@H]2OC[C@@H](O)[C@H](O)[C@H]2O)[C@@H](O)[C@H](O)[C@H]1O`, the Potency was “inactive”. For `CC1(C)C(=O)CCC2(C)C1C(O)C=C1COC(=O)C12O` (stereo unspecified), the Potency was “inactive”. With `Cn1cc(Nc2cnccc2C(=O)O)c2cccnc21` the Potency was “inactive”. With `C[C@H]1[C@H](C)CC[C@]2(C(=O)O)CC[C@]3(C)C(=CCC4[C@@]5(C)C[C@@H](O)[C@H](O)C(C)(C)C5CC[C@]43C)[C@H]12` (stereo partly specified) the Potency was “inactive”. In the case of `C/C(=C/CO)CC[C@H]1[C@]2(C)C[C@H](O)CC(C)(C)[C@H]2CC[C@]1(C)O`, the Potency is reported as “inactive”. `CSCC[C@H](NC(=O)[C@H](CO)NC(=O)[C@H](CCC(=O)O)NC(C)=O)C(=O)N[C@H](C=O)CC(=O)O` (Ac-ESMD-aldehyde) was tested, and the Potency was “inactive”. For `CCCO[C@@H]1O[C@H](CO)[C@@H](O)[C@H](O)[C@H]1O[C@@H]1OC[C@@H](O)[C@H](O)[C@H]1O`, the Potency was “inactive”. With `O=C(O)CCc1cccc(O)c1O[C@@H]1O[C@H](CO)[C@@H](O)[C@H](O)[C@H]1O` the Potency was “inactive”. In the case of `COCc1c(O)c(C(=O)O)c(C)c2c1OC(=O)c1c(C)cc(O)c(CO)c1O2`, the Potency is reported as “inactive”. For `CCC(C)/C=C(C)/C=C/C1=CC2=C(Cl)C(=O)C(C)(OC(C)=O)C(=O)C2=CN1C(CCC(=O)O)C(=O)O` (stereo unspecified), the Potency was “inactive”. `C=C[C@@]1(C)CCC2=C([C@H]1OC(C)=O)[C@H](OC(C)=O)CC1[C@](C)(C(=O)OC)CC[C@H](OC(C)=O)[C@]21C` (stereo partly specified) was tested, and the Potency was “inactive”. For `COC1CC(O[C@H]2CC[C@@]3(C)C(=CC[C@]4(O)C3[C@H](O)[C@@H](O)[C@]3(C)[C@@H]([C@H](C)O)CC[C@@]34O)C2)OC(C)C1OC1CC(OC)C(OC2CC(OC)C(OC3OC(C)C(OC4OC(CO)C(O)C(O)C4O)C(OC)C3O)C(C)O2)C(C)O1` (stereo partly specified), the Potency was “inactive”. For `C/C=C/C=C/C=C/C(=O)N(C)C(C(=O)NC(C)C(=O)N1CCCC1C(N)=O)C(C)C` (stereo unspecified), the Potency was “inactive”. `C/C=C/C=C/C(O)=C1/C(=O)[C@]2(C)C(=O)[C@@](C)(O)[C@H]1[C@H]([C@@]1(C)OC(=O)C(C)=C1O)[C@H]2C(=O)CC/C=C/C` was tested, and the Potency was “inactive”. `COc1ccc(CC(NC(C)=O)C(=O)O)cc1` (stereo unspecified) was tested, and the Potency was “inactive”. `CC(=O)OC[C@]12[C@H](OC(C)=O)[C@H](OC(=O)c3ccccc3)[C@@H]3[C@@H](OC(C)=O)[C@]1(OC3(C)C)[C@H](C)C[C@H](OC(=O)c1ccccc1)[C@@H]2OC(=O)c1ccccc1` was tested, and the Potency was “inactive”. With `C/C(=C\CCC(C)C1CC(O)C2(C)C3CCC4C(C)(C)C(OC5OCC(O)C(O)C5O)CCC45CC35CC(O)C12C)C(=O)O` (stereo unspecified) the Potency was “inactive”. In the case of `COc1cccc(C(=O)NCCNc2nc3cc(C)cc(C)c3cc2C#N)c1`, the Potency is reported as “inactive”. With `CN1CCN(C2=Nc3ccccc3Nc3ccc(O)cc32)CC1` the Potency was “inactive”. In the case of `CC[C@@H]1C(=O)O[C@]23C=C[C@@H]4C(C(=O)OC)=CO[C@H](O[C@@H]12)[C@@H]43`, the Potency is reported as “inactive”. With `CC(C)NC(=O)c1ccc(C#Cc2ccncc2)cn1` the Potency was “inactive”. `N[C@@H](CC(=O)Nc1ccc(Oc2cc(F)c(F)cc2Br)cc1)C(=O)O` was tested, and the Potency was “inactive”. `CC1=CC(=O)CC(C)(C)C1CCC(C)O[C@@H]1O[C@H](CO)[C@@H](O)[C@H](O)[C@H]1O` (stereo partly specified) was tested, and the Potency was “inactive”. For `COc1cc(O)cc2c1C(=O)OC(C)C2` (stereo unspecified), the Potency was “inactive”. In the case of `CC1=C2C(=O)C=C(CO[C@@H]3O[C@H](CO)[C@@H](O)[C@H](O)[C@H]3O)[C@@H]2[C@H]2OC(=O)[C@H](C)[C@@H]2[C@@H](O)C1`, the Potency is reported as “inactive”.
